# Data: PubChem BioAssay
# Calls of active or inactive are those of the source. Unless noted, the rule behind the calls is not given here.
# Tests used:
# [1] = compounds binding Alexa647 anti-His antibody – biochemical, small-molecule microarray, 635 nm fluorescence, artefact control for SMM control protein annotation, primary screen (AID 1128); settings: higher = more signal;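 note: score merges feature fluorescence with signal-to-noise for each printed compound spot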
# [2] = tested on: Human papillomavirus type 1a E7 protein (residues 1-88); assay: HPV1a E7 small-molecule binders, primary screen, biochemical, small-molecule microarray, residues 1-88, 635 nm (AID 1129); settings: small-molecule microarray binding, fluorescence 635 nm; higher = more signal
# [3] = biological target: Focal adhesion kinase 1 (Homo sapiens) (UniProt Q05397); assay: PTK2 protein binding on printed compound slides – biochemical, small-molecule microarray, 635/667 nm fluorescence, BSA, DTT, primary screen (AID 1130); settings: 635 nm fluorescence, higher = more signal;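 note: composite of spot emission at 667 nm and signal to noise over triplicate slides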
# [4] = tested on: Fibrinogen (Alexa647-labelled); assay: Alexa647-fibrinogen binding to printed small molecules – biochemical, small-molecule microarray, 635/667 nm fluorescence, artefact control for SMM control-protein annotation, profiling panel (AID 1131); settings: fibrinogen-A647 binding fluorescence, higher = more signal;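 note: z-score merges 667 nm fluorescence with per-spot signal-to-noise over triplicate slides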
# [5] = biological target: Follistatin (Homo sapiens) (UniProt P19883); assay: FST protein binding to printed compounds – biochemical, small-molecule microarray, 635/667 nm fluorescence, primary screen (AID 1132); settings: 635 nm fluorescence, higher = more signal
# [6] = biological target: Fibroblast growth factor 2 (Homo sapiens) (UniProt P09038); assay: basic fibroblast growth factor binding to printed compounds – biochemical, small-molecule microarray, 635/667 nm fluorescence, primary screen (AID 1133); settings: FGF2, fluorescence 635/667, higher = more signal
# [7] = JC-1 mitochondrial potential readout, lung cancer cells – cell-based, A549, JC-1 fluorescence, basal, 24 h, 100 nL, profiling panel (AID 1138); settings: higher = more signal;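 note: A549 lung adenocarcinoma cells under basal conditions with no added stimulus; test concentration not given here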
# [8] = tested on: Lefty1; assay: Lefty1 protein binding to printed compounds – biochemical, small-molecule microarray, 635/667 nm fluorescence, primary screen (AID 1139); settings: fluorescence 635/667, higher = more signal
# [9] = tested on: wheat germ agglutinin (Triticum aestivum), Alexa647-labelled; assay: Alexa647-WGA lectin binding to printed small molecules – biochemical, small-molecule microarray, 635/667 nm fluorescence, artefact control for SMM control-protein annotation, profiling panel (AID 1140); settings: WGA-A647 binding, 635 nm fluorescence, higher = more signal;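 note: score merges 667 nm feature emission with signal to noise over triplicate slides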
# [10] = biological target: Luciferin 4-monooxygenase (Photinus pyralis) (UniProt P08659); assay: inhibition of purified Photinus pyralis luciferase – biochemical, luminescence, purified enzyme, 2006 set, primary screen (AID 1141); settings: purified firefly luciferase, SteadyGlo luminescence, 30 min; higher = more signal, called active from +8 up or from −8 down;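 note: cell-free assay with purified firefly luciferase at 100 ng per well in PBS; test concentration not given here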
# [11] = tested on: Wnt5a (protein binding on small-molecule microarray); assay: small molecules binding Wnt5a protein – biophysical, small-molecule microarray, 635/667 nm fluorescence, primary screen (AID 1142); settings: 635 nm fluorescence, higher = more signal;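 note: fluorescence read at 667 nm with signal to noise per printed feature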
# [12] = ATP-based viability of Huh7 replicon cells – cell-based, CellTiter-Glo luminescence, basal, 48 h, cytotoxicity control for HCV replication inhibitor project, primary screen (AID 1143); settings: higher = more signal, called active from +8 up or from −8 down;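 note: Huh7 hepatoma cells carrying a hepatitis C replication reporter with no stimulus; test concentration not given here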
# [13] = Pseudomonas biofilm growth suppression – PAO1 strain, BacTiter-Glo luminescence, LB-PBS, primary screen (AID 1144); settings: P. aeruginosa PAO1 biofilm, 12 h, higher = more signal
# [14] = basal CRE-LacZ reporter activity in PC12 – cell-based, unstimulated, primary screen (AID 1145); settings: no forskolin, luminescence, 4.5 h, higher = more signal, called active from +8 up or from −8 down
# [15] = forskolin-driven CRE-LacZ activity in PC12 – cell-based, CRE-LacZ reporter, forskolin-stimulated, primary screen (AID 1146); settings: luminescence, 4.5 h, higher = more signal, called active from +8 up or from −8 down;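 note: PC12 cells with 6xCRE LacZ reporter stimulated by forskolin 10 µM; beta-galactosidase reporter signal reflecting CREB driven transcription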
# [16] = biological target: Streptavidin (Streptomyces avidinii) (UniProt P22629); assay: compounds binding control protein streptavidin – biophysical, small-molecule microarray, 635/667 nm fluorescence, artefact control for SMM compound annotation, primary screen (AID 1147); settings: higher = more signal;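 note: signal reflects streptavidin binding to arrayed compounds as a control protein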
# [17] = probe aInhba binding on compound microarray – biochemical, small-molecule microarray, 635/667 nm fluorescence, primary screen (AID 1148); settings: higher = more signal;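 note: score merges 667nm spot fluorescence with signal-to-noise for antibody binding to printed compounds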
# [18] = biological target: Torsin-1A (Homo sapiens) (UniProt O14656); assay: TOR1A wild-type binding on microarray – cell lysate, small-molecule microarray, lysate, 635/667 nm, primary screen (AID 1149); settings: COS7 hTOR1A-WT lysate, 635 nm fluorescence, higher = more signal
# [19] = biological target: Torsin-1A (Homo sapiens) (UniProt O14656); assay: torsin A mutant lysate binding on microarrays – cell lysate, small-molecule microarray, COS7 lysate, 635/667 nm fluorescence, primary screen (AID 1150); settings: COS7 hTOR1A mutant lysate, 635 nm fluorescence, higher = more signal;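 note: score pools 667 nm emission and signal to noise measuring lysate protein binding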
# [20] = tested on: Sonic hedgehog protein (Shh); assay: Sonic hedgehog microarray binding compounds – biochemical, small-molecule microarray, 635/667 nm fluorescence, primary screen (AID 1151); settings: 635 nm fluorescence, higher = more signal;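 note: Shh protein binding to compounds spotted on small-molecule microarray slides; score combines spot fluorescence intensity with signal-to-noise across triplicate slides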
# Chain of Torsin-1A (Homo sapiens) (O14656 whole entry, looked up): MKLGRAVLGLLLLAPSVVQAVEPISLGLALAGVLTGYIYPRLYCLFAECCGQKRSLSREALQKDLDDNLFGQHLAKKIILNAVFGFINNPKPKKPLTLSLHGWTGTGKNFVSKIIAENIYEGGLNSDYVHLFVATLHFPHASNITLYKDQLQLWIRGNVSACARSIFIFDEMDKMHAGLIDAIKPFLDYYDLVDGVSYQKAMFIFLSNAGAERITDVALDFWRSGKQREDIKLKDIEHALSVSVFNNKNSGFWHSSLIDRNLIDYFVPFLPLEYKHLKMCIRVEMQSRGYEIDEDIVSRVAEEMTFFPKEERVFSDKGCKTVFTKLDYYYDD
# Chain of Follistatin (Homo sapiens) (P19883 whole entry, looked up): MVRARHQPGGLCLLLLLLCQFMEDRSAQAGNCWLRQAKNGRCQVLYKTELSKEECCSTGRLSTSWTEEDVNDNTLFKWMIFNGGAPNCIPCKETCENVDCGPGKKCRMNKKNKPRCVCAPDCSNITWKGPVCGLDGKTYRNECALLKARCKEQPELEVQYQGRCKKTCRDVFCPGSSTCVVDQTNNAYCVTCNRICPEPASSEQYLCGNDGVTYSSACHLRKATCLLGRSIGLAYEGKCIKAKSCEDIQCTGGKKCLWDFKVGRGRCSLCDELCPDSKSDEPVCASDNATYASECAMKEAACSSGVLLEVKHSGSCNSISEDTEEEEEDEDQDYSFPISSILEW
# Chain of Luciferin 4-monooxygenase (Photinus pyralis) (P08659 whole entry, looked up): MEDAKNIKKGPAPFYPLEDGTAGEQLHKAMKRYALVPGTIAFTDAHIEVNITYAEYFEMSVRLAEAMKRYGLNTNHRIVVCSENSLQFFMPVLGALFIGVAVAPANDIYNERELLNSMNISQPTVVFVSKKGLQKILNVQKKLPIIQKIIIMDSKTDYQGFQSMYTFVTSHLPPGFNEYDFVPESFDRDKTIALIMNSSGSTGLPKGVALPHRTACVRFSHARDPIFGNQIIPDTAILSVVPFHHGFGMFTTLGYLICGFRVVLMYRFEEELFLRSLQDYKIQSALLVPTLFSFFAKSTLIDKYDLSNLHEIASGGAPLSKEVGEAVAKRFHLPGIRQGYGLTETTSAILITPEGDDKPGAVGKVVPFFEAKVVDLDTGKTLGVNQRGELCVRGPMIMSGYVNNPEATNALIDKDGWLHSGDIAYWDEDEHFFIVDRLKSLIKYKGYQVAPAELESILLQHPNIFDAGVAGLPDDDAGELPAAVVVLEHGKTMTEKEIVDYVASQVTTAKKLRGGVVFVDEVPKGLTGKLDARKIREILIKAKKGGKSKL
# Chain of Streptavidin (Streptomyces avidinii) (P22629 whole entry, looked up): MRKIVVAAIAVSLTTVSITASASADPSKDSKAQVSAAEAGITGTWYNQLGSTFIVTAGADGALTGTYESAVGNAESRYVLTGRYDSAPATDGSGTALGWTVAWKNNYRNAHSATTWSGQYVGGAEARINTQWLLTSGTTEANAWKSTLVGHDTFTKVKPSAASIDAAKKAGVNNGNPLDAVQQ
# Chain of Focal adhesion kinase 1 (Homo sapiens) (Q05397 whole entry, looked up): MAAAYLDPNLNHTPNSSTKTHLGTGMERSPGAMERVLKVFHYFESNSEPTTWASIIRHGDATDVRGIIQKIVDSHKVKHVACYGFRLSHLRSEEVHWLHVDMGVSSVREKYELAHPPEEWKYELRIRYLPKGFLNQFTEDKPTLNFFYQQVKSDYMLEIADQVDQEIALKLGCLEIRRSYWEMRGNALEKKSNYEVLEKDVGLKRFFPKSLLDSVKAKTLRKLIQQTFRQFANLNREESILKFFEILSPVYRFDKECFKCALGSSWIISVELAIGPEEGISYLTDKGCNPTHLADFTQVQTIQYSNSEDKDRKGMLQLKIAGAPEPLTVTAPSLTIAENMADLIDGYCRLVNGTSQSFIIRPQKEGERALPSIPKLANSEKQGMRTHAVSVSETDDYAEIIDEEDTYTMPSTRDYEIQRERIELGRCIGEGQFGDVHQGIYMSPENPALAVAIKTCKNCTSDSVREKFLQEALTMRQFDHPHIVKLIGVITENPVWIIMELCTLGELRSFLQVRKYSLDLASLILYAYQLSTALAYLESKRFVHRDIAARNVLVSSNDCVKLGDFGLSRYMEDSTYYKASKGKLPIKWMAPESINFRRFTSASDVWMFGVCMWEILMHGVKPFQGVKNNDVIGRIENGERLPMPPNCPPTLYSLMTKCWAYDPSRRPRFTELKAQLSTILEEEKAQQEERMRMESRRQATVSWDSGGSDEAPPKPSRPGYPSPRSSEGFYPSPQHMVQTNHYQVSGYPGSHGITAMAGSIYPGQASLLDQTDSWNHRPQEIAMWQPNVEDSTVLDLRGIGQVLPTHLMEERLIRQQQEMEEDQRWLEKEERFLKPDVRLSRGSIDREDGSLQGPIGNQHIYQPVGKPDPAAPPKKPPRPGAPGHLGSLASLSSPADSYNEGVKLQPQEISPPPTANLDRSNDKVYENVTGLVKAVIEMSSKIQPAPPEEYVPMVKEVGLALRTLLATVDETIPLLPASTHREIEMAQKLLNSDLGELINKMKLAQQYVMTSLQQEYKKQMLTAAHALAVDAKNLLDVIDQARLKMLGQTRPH
# Chain of Fibroblast growth factor 2 (Homo sapiens) (P09038 whole entry, looked up): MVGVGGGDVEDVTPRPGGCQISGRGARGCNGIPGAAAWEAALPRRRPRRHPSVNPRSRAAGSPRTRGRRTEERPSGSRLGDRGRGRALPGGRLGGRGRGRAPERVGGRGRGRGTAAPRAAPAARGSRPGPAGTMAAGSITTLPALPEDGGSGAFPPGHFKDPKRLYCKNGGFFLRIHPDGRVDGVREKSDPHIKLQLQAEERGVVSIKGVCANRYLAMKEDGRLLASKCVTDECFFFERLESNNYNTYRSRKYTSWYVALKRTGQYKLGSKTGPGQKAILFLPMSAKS
Structure (SMILES),composite z-score [1],composite z-score [2],composite z-score [3],composite z-score [4],composite z-score [5],composite z-score [6],z-score [7],composite z-score [8],composite z-score [9],z-score [10],composite z-score [11],z-score [12],z-score [13],z-score [14],z-score [15],composite z-score [16],composite z-score [17],composite z-score [18],composite z-score [19],composite z-score [20]
COC(=O)[C@@]1(Cc2ccccc2)[C@H]2c3cc(C(=O)N(C)C)n(Cc4ccc(O)c(OC)c4)c3C[C@H]2CN1C(=O)c1ccccc1,2.42,1.11,1.12,0.418,0.465,-0.875,-1.29,-0.239,-0.0465,1.19 (inactive),0.672,-4.52 (inactive),-0.886 (inactive),-0.565 (inactive),0.883 (inactive),0.468,0.877,0.698,1.06,-0.851
COc1cc(C(O)C2C=CC3C(=O)N(C)C(=O)C3N2NC(=O)OC(C)(C)C)cc(OC)c1OC (stereo not given),1.28,1.21,0.474,1.03,0.0314,-0.0371,-0.54,-0.338,0.807,0.225 (inactive),0.653,0.778 (inactive),0.66 (inactive),-0.326 (inactive),1.25 (inactive),0.671,0.798,-0.146,0.727,-0.32
CN(C)C(=O)[C@]1(Cc2ccccc2N=[N+]=[N-])N=C(c2ccc(OCCCO)cc2)O[C@@H]1c1ccccc1CN=[N+]=[N-],1.28,1.25,0.651,1.06,1.23,1.06,0.417,0.624,0.763,-0.307 (inactive),0.556,-4.87 (inactive),-1.57 (inactive),1.57 (inactive),0.367 (inactive),1.27,0.282,0.683,0.84,0.307
Cc1ccc(S[C@]2(C(=O)O)CC(=O)N(Cc3ccccc3C(F)(F)F)[C@@H]2c2ccc(CO)cc2)cc1,-0.916,-0.543,0.0068,-0.772,-0.238,-1.18,0.391,-1.27,-0.475,0.989 (inactive),-0.297,0.455 (inactive),0.231 (inactive),0.0279 (inactive),-0.369 (inactive),-0.655,-0.113,0.0183,1.46,-1.1
COc1ccccc1CN1C(=O)c2ccccc2[C@@H](C(=O)NCC(C)C)[C@@H]1c1ccc(CO)cc1,0.366,1.18,0.088,0.707,1.23,1.56,0.163,-0.632,0.342,-0.836 (inactive),0.572,-0.922 (inactive),0.34 (inactive),-0.258 (inactive),-0.992 (inactive),-0.378,-0.145,-0.114,0.526,0.0072
O=C1C2C=CC(C(O)c3ccc(Br)cc3)N(Nc3ccccc3)C2C(=O)N1c1ccccc1 (stereo not given),0.0876,1.14,0.081,0.572,0.52,-0.364,0.0103,-0.51,1.09,0.296 (inactive),-0.0007,0.198 (inactive),-0.95 (inactive),0.24 (inactive),0.35 (inactive),1.47,0.147,-0.0004,-0.0172,-0.146
CC1(C)[C@@H]2CC(C(O)C3C=CC4C(=O)N(c5ccccc5)C(=O)C4N3Nc3ccccc3F)=C[C@@H]1C2 (stereo not given in full),1.41,1.2,0.218,0.938,0.876,1.26,-0.136,0.655,0.392,0.905 (inactive),0.512,-2.69 (inactive),-1.31 (inactive),-0.826 (inactive),-0.7 (inactive),0.5,0.0291,0.233,0.541,0.625
COC(=O)[C@@]1(Cc2ccc(F)cc2)[C@H]2c3cc(C(=O)N(C)C)n(Cc4ccc(C)c(F)c4F)c3C[C@H]2CN1C(=O)c1ccccc1,2.08,0.864,0.454,0.743,0.0662,-0.769,1.33,-0.413,0.854,0.0883 (inactive),0.152,-1.47 (inactive),0.563 (inactive),0.0041 (inactive),0.204 (inactive),0.993,0.651,0.123,0.432,-0.553
C[N+](C)(C)CCCCNC(=O)[C@H]1C[C@H]2C(=O)NCC(=O)N2[C@H]1c1ccc(O)cc1,3.01,0.241,-0.169,-0.0907,1.41,1.91,0.244,1.49,-0.287,-0.367 (inactive),0.442,0.215 (inactive),-0.895 (inactive),-0.398 (inactive),-0.501 (inactive),0.158,0.106,0.979,0.672,2.14
CCOC(=O)C[C@H]1[C@H](OC(=O)c2ccc(C(=O)c3ccccc3)cc2)[C@@H](NC(=O)C2CCCCC2)c2cc(OCCCO)ccc2N1C(=O)Cc1ccc(OC)cc1,0.027,0.785,0.494,0.441,0.432,0.0799,1.36,0.942,0.221,0.13 (inactive),0.354,-0.281 (inactive),0.193 (inactive),1.24 (inactive),-0.0721 (inactive),0.519,0.0497,0.192,1.24,0.761
